# Compounds without any hit were thinned out: in the full panel of roughly 83,000, 20% have a hit.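 Assay: single dose, 48 h. Readout: percent growth (0 = no net growth; negative = cell death). Active: <10.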 Unmarked numbers belong to inactive results. Active and inactive are the calls of the source.
# Columns and labels:
# Experiment in all cases: NCI-60 one-dose screen, 48 h (100 = growth as untreated, 0 = no growth, -100 = all killed)
# Conditions in all cases: 10 µM unless noted
# NCI-H23 lung = test system: NCI-H23 lung
# NCI-H226 lung = test system: NCI-H226 lung
# NCI-H322M lung = test system: NCI-H322M lung
# HOP-62 NSCLC = test system: HOP-62 NSCLC
# NCI-H460 lung = test system: NCI-H460 lung
# HOP-92 NSCLC = test system: HOP-92 NSCLC
# NCI-H522 lung = test system: NCI-H522 lung
# A549/ATCC NSCLC = test system: A549/ATCC NSCLC
# 786-0 renal = test system: 786-0 renal
# COLO 205 colon = test system: COLO 205 colon
SMILES,growth (NCI-H23 lung),growth (NCI-H226 lung),growth (NCI-H322M lung),growth (HOP-62 NSCLC),growth (NCI-H460 lung),growth (HOP-92 NSCLC),growth (NCI-H522 lung),growth (A549/ATCC NSCLC),growth (786-0 renal),growth (COLO 205 colon)
CCOC(=O)c1c(NC(=O)c2ccc(F)cc2F)sc2c1CCC(=O)C2,103%,107%,102%,104%,102%,107%,51.6%,92.8%,100%,109%
O=C(Nc1ccc(Cl)cc1)Nc1nc2ccc([N+](=O)[O-])cc2s1,-45.5% (active),-15% (active),2.65% (active),-33.5% (active),-9.27% (active),-25.9% (active),-21.3% (active),1.71% (active),5.56% (active),-62.6% (active)
O=C(COc1ccc(C2SCC(=O)N2c2ccc(F)cc2)cc1)c1ccccc1 (stereo not given),95.6%,91.7%,98.3%,95.5%,108%,76.7%,84.1%,87.9%,102%,112%
CCOC(=O)/C=c1\sc2n(c1=O)C1C(NN=2)N(CC)C(=O)N1CC (stereo not given),79.6%,81.2%,78.9%,71.6%,37.8%,75.3%,33.3%,62.1%,63%,51.3%
O=C1NC(=O)/C(=C/c2ccc(OCc3cc4ccccc4nc3Cl)cc2)S1,87.1%,101%,103%,105%,101%,78.6%,79.8%,99.6%,93.7%,122%
Oc1ccc(CSc2nnc(-c3ccc(Oc4ccccc4)cc3)n2-c2ccccc2)c2cccnc12,21.3%,18.9%,18.3%,15%,0.254% (active),10.5%,15%,11.8%,21.6%,27.7%
CN(c1ccc(F)cc1)S(=O)(=O)c1ccc(-c2cnc(C3CC3)o2)cc1,30.5%,60.5%,45.6%,44.1%,17.2%,81.1%,25.6%,31.1%,50.3%,6.42% (active)
C#C[C@]1(O)CC[C@H]2[C@@H]3CC=C4c5sc(Nc6ccc(OC)nc6)nc5CC[C@]4(C)[C@H]3CC[C@@]21C,63.1%,47.4%,85%,51.7%,41.5%,60%,36%,55.2%,-27.6% (active),49.3%
CS(=O)(=O)c1ccc(-c2nn(-c3ccccc3)cc2/C=N/NC(=O)c2ccncc2)cc1,97.5%,110%,96.9%,105%,114%,96.3%,84.7%,102%,82.6%,110%
COc1ccc([C@H]2c3[nH]c4ccccc4c3C[C@@H]3C(=O)N(C4CCN(Cc5ccccc5)CC4)CC(=O)N23)c(OC)c1,93.7%,82.3%,90.1%,80.8%,54.4%,68%,87%,69.8%,74.3%,67.1%
O=C(NCCCNc1cc(-c2cn(-c3ccccc3)nc2-c2cccc(O)c2)ccn1)Nc1cc(C(F)(F)F)cc(C(F)(F)F)c1,83.2%,79.6%,90.3%,78.2%,61.3%,52%,89.5%,67.1%,63.2%,80.4%
COc1ccc2c(c1)c(-c1nn3c(=O)cc(-c4ccccc4)nc3s1)cn2C,63%,21.1%,65.2%,43.2%,21.7%,18.7%,-34% (active),56.7%,37.8%,27.2%
C/C=C/[C@@H]1C=C[C@@H]2C[C@H](C)CC[C@H]2[C@]1(C)/C(O)=C1/C(=O)[C@H](CO)N(C)C1=O,56.8%,69.1%,61.6%,37.9%,54.7%,56.9%,58.2%,42.3%,47.3%,78.1%
N#Cc1c(-c2ccccc2)cc(-c2c[nH]c3ccccc23)nc1-c1c[nH]c2ccccc12,95.6%,89.9%,105%,92.7%,106%,92.1%,97.1%,98.7%,102%,108%
Cc1ccc(-c2cc(-c3cccc4ccccc34)n3c(n2)nc2ccccc23)cc1,82%,57.9%,90.6%,67.5%,21.9%,71.6%,76.9%,39.6%,47.6%,59.7%
COc1cc(NC2=C(Cl)C(=O)c3nc(C)ccc3C2=O)cc(OC)c1,-55.6% (active),68.6%,89.8%,0.846% (active),2.02% (active),-12.2% (active),-80.6% (active),42.4%,-59.5% (active),-80.5% (active)
N#Cc1c(-c2cccs2)cc(-c2cnccn2)nc1SCC(=O)NNC(=S)Nc1ccc(F)cc1,108%,117%,97.3%,106%,105%,112%,95.5%,100%,99.3%,112%
CN1C(=O)/C(=C/C=C/c2ccco2)SC1=S,75.7%,70.1%,88.8%,93.8%,99.1%,98.9%,71.3%,72%,84.9%,94.3%
COc1ccc(-c2cc(-c3ccc(Cl)cc3)nc3nc(N)nn23)cc1,108%,99.6%,102%,107%,107%,102%,93.9%,93.8%,87.7%,105%
C#C[C@]1(O)CC[C@H]2[C@@H]3CC=C4c5sc(Nc6cc(OC)ccc6OC)nc5CC[C@]4(C)[C@H]3CC[C@@]21C,33.9%,60.4%,62.2%,41.2%,26.6%,51.4%,63.8%,38%,-2.79% (active),18.5%
CS(=O)(=O)c1ccc(-c2nn(-c3ccccc3)cc2/C=C/C(=O)c2ccc(Br)cc2)cc1,100%,101%,95.4%,105%,93.9%,114%,82.6%,96.5%,91.5%,113%
CNC(=O)c1cc(N2CCc3cc(NC(=O)Nc4ccc(Cl)c(Cl)c4)ccc32)ccn1,95.9%,95.9%,98.6%,87%,82.5%,88.9%,68.5%,76.3%,67.2%,77.3%
CC(C)(C)CC(C)(C)n1nnnc1C(Nc1ccccc1)c1cc2cccc3ccc4cccc1c4c32 (stereo not given),82.3%,84%,91.5%,86.1%,81.7%,49.7%,72%,78.5%,88.4%,96.4%
C#C[C@]1(O)CC[C@H]2[C@@H]3CC=C4c5sc(Nc6cc(Cl)ccn6)nc5CC[C@]4(C)[C@H]3CC[C@@]21C,35.4%,22.9%,59.3%,14.1%,13.5%,18.4%,30.2%,37.5%,-70.8% (active),21.2%
COc1cc(C(=O)c2cc(C(C)=O)c3c4ccccc4ccn23)cc(OC)c1OC,64.4%,66.8%,74.8%,56%,45.1%,26.8%,52%,61.1%,70.1%,38.6%
COc1cc2c3c(n(CCCN4CCCC4)c(=O)c2cc1OC)-c1cc2c(cc1C3=O)OCO2,-73.2% (active),80.1%,-40.2% (active),-72.6% (active),-78.6% (active),119%,-59.7% (active),-77.1% (active),-90.9% (active),-77.3% (active)
